According to PubChem BioAssay (Tox21):
Inconclusive results are not listed. Entries that show only a call come without a potency. Calls of active or inactive are those of the source. Calls come from the whole dose curve; as a rule, active = well fitted activation curve with a large enough effect in the repeat runs; inconclusive = weak or mixed curves; inactive = no such curve, though single readings can be large or run the other way.

Target: Nuclear receptor subfamily 1 group I member 2 (Homo sapiens) (UniProt O75469)
Test: CYP3A4 induction through human pregnane X receptor (PXR) by small molecules, qHTS assay (AID 1346984); note: nearly all actives have a fitted effect of over 40% in size
Settings: DPX-2 HepG2 PXR, CYP3A4-luciferin luminescence, 24 h; series mostly up to 46.1 µM
From the text: National Center for Advancing Translational Sciences [NCATS]
NIH Chemical Genomics Center [NCGC]
U.S. Environmental Protection Agency [EPA]
National Institutes of Environmental Health Sciences [NIEHS]
National Toxicology Program [NTP]
The Pregnane X receptor (PXR), a ligand activated nuclear receptor plays a critical role in the regulation of genes involved in drug metabolism and transporters. Activation of PXR is responsible for unwanted adverse drug reactions. PXR binds xenobiotics and when compounds interact with PXR enhances the expression of CYP3A genes. Identifying the compounds with the potential for PXR activation and CYP3A4 induction can be of importance in improving the efficacy of drugs with less toxicity and avoiding drug-drug interactions.
DPX-2 (Puracyp, Inc.) cell lines, used for screening against human PXR activation has HepG2 cells co-transfected with a PXR response element and a luciferase construct containing CYP3A4 promoter. Increase in luciferase activity can be used to identify the compounds that cause the induction of CYP3A4.
DPX-2 cells were dispensed at 2,000 cells per well in 5uL of assay medium into white, solid-bottom 1536-well plates using a Multidrop Combi dispenser (Thermo Scientific). The assay plates were incubated at 37C for 5hr before transferring 23nL of test compounds dissolved in DMSO and positive control via Pintool station (Wako). The assay plates were incubated at 37C for 24hr. After 24hr compound treatment, 1uL of 3uM (final concentration) P450 substrate (P450-Glo CYP3A4 screening system with Luciferin-IPA, Promega) was added by a Flying Reagent Dispenser (FRD, Aurora Discovery). The assay plates were incubated for 3hr at 37C. Then 5ul One-Glo assay reagent (Promega) was added to each plate by an FRD and following 30 min incubation at room temperature, luciferase activity was quantified on a ViewLux plate reader (Perkin Elmer).
Potency is the fitted concentration of half-maximal effect.

Question: With `CCC(COC(=O)c1cc(OC)c(OC)c(OC)c1)(c1ccccc1)N(C)C` (stereo unspecified) as the compound, how does the Potency read?
Answer: 15.8 µM (active)

Question: Which Potency does the source give for `C#CCOC(C(=O)OCCN(C)C)(c1ccccc1)c1ccccc1` here?
Answer: 15.8 µM (active)

Question: Which Potency does the source give for `O=C1NCN(c2ccccc2)C12CCN(CCCOc1ccc(F)cc1)CC2` here?
Answer: inactive

Question: How did the Potency turn out when `CCCCCCCCCC(=O)O[C@H]1CC[C@H]2[C@@H]3CCC4=CC(=O)CC[C@@H]4[C@H]3CC[C@]12C` was run?
Answer: inactive

Question: With `CC(O)(CS(=O)(=O)c1ccc(F)cc1)C(=O)Nc1ccc(C#N)c(C(F)(F)F)c1` (stereo unspecified) as the compound, how does the Potency read?
Answer: inactive

Question: For `COCC(C)N(C(=O)CCl)c1c(C)csc1C` (stereo unspecified), which Potency is on record?
Answer: inactive

Question: Which Potency does the source give for `CN1C(=O)NC(=O)C(C)(C2=CCCCC2)C1=O` (stereo unspecified) here?
Answer: inactive

Question: For `O=[N+]([O-])c1ccc(F)c([N+](=O)[O-])c1`, which Potency is on record?
Answer: inactive

Question: With `CCOP(=O)(OCC)O/C(=C/Cl)c1ccc(Cl)cc1Cl` as the compound, how does the Potency read?
Answer: inactive

Question: With `O=[N+]([O-])C(Br)(CO)CO` as the compound, how does the Potency read?
Answer: inactive

Question: `O=C1c2ccccc2C(=O)C1C(=O)C(c1ccccc1)c1ccccc1` was tested. Which Potency did it give?
Answer: inactive

Question: `Clc1ccc(C(OCCN2CCCCC2)c2ccccc2)cc1` (stereo unspecified) was tested. Which Potency did it give?
Answer: 12.6 µM (active)

Question: How did the Potency turn out when `ClC=C(Cl)Cl` was run?
Answer: inactive

Question: Which Potency does the source give for `Cn1sc(Cl)cc1=O` here?
Answer: inactive

Question: `CC(=O)NC1CCSC1=O` (stereo unspecified) was tested. Which Potency did it give?
Answer: inactive

Question: For `CC(=O)[C@H]1CC[C@H]2[C@@H]3CC[C@H]4C[C@](C)(O)CC[C@]4(C)[C@H]3CC[C@]12C`, which Potency is on record?
Answer: inactive
